Data on 14 molecules can be found in PubChem BioAssay (NCATS).

Structures are written as SMILES. Values without a mark were called inactive. Calls of active or inactive are those of the source. The call rests on the fitted dose curve; in most records, active means well fitted cell-killing curve with a large enough effect; inconclusive means small, poorly fitted or top-dose-only effect, or effect the other way; inactive means flat fitted curve, though single readings scatter.
Potency means the concentration at half of the fitted maximal effect.

The nature of the experiment: MultiTox-Fluor Cytotoxicity Assay - LYMP1-003 - Dead Cells (AID 961).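 Further: cells exposed to compound for 16 h at 37 °C; nearly all actives have a fitted effect of over 70% in size.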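 On cytotoxicity (dead cells): 0% = DMSO and 100% = tetraoctylammonium bromide.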 Conditions: LYMP1-003 lymphoblastoid cells, dead-cell protease fluorescence; series mostly up to 92.2 µM; cytotoxicity (dead cells): at the top concentration. The text has this: NIH Chemical Genomics Center [NCGC]
NIH Molecular Libraries Screening Centers Network [MLSCN]
National Institutes of Environmental Health Sciences [NIEHS]
National Toxicology Program [NTP]
We have developed a 1536-well cell-based assay for quantitative high throughput screening (qHTS) against a number of cell lines to determine in vitro cytotoxicity of small molecules. This particular assay uses a human lymphoblastoid cell line (LYMP1-003) purchased from Coriell Institute.
NCGC Assay Protocol Summary:
The MultiTox-Fluor Cytotoxicity Assay (Promega) is a homogeneous method to simultaneously measure the relative number of live and dead cells in culture by detecting changes in cell membrane integrity. There are two fluorogenic peptide substrates in the assay reagent. Viable cells are determined when the cell-permeant substrate (GF-AFC) enters the cell and is cleaved by protease from live cells resulting in liberated fluorophore. This live-cell protease activity restricted to viable cells is proportional to cell number. The dead cells are determined by using fluorogenic cell-impermeant peptide substrate (bis-AAF-R110) which cleaved by dead cell proteases leaking from damaged cell membrane.
Using the MultiTox-Fluor Cytotoxicity Assay, the relative number of dead cells was measured in the lymphoblastoid cell line with complete culture medium following compound treatment for 16 hours. The assay was performed in opaque black Kalypsys 1536-well plates. In the screen, tetraoctylammonium bromide was used as positive control. Library compounds were measured for their ability to cause acute toxicity in the cell line, as reflected by an increase in dead cell protease activity, in a concentration-dependent manner. Data were normalized to the controls for basal activity (DMSO only) and 100% stimulation (15 uM tetraoctylammonium bromide). AC50 values were determined from concentration-response data modeled with the standard Hill equation.
qHTS protocol for MultiTox-Fluor Cytotoxicity assay
[Step] [Parameter] [Value] [Description]
1. Reagent; 5 uL; 2500 lymphoblastoid cells/well
2. Time; 5 hr; 37 C incubation
4. Controls; 23 nL; Tetraoctylammonium bromide 6.4pM to 92 uM
5. Time; 16 hr; 37 C incubation
6. Reagent; 5 uL; MuliTox-Fluor Assay reagent
7. Time; 60 min; Room Temperature
8. Detection; dead-cell fluorescence (Ex/Em=485/520); EnVision plate reader
Keywords: cytotoxicity, lymphoblastoid cell line, fluorescence, NTPHTS, NTPHTS_NCGC, NIEHS, EPA, DSSTox, MLSMR, MLSCN, NIH Roadmap, qHTS, NCGC
Consider `c1ccc(Nc2ccc3ccccc3c2)cc1`, for which the “cytotoxicity (dead cells)” value is 1.09%. Regarding `O=Cc1ccccc1`, the “cytotoxicity (dead cells)” value was -8.2%.

`Oc1ccccc1O`: the Potency is 12.6 µM (active). In the case of `CC(C)COC(=O)c1ccccc1C(=O)OCC(C)C`, the “cytotoxicity (dead cells)” value is -9.68%. As to `CCOC(=O)c1ccccc1N`, the “cytotoxicity (dead cells)” value is -4.38%.

Take `CCOc1cc(C=O)ccc1O`: the “cytotoxicity (dead cells)” value was 0.247%.

Consider `Cc1ccccc1O`, for which the “cytotoxicity (dead cells)” value is 5.23%. Same read-out and setting: for `CC(C)(c1ccc(OCC2CO2)cc1)c1ccc(OCC2CO2)cc1` (centres undefined) the value was 29.2%. Same read-out and setting: with `CC(=O)/C=C/c1ccccc1` the figure was -6.58%. The same measure, in the same setting: with `Oc1c(Cl)c(Cl)c(Cl)c(Cl)c1Cl` the figure was 2.97%; with `COC1=CC(=O)OC(CCc2ccc3c(c2)OCO3)C1` (centres undefined), 0.397%. Consider `c1ccc2c(c1)-c1cccc3cccc-2c13`, for which the “cytotoxicity (dead cells)” value is -2.36%. On to `COC(=O)c1ccccc1C(=O)OC`, for which the “cytotoxicity (dead cells)” value is -5.08%. For `Oc1ccccc1Cl`, the “cytotoxicity (dead cells)” value is -5.02%.
